As usually defined, the inhibition is the relative decrease from the control value, in per cent.

About 260 (0.09%) of roughly 290,000 compounds were called active. Rule as the data show it: active = inhibition above about 50%; inactive = the rest. The sample as a whole holds a higher share of actives than the screen did. Results with a measured potency or affinity are listed apart.

For this assay, the target named is Kappa-type opioid receptor (Homo sapiens) (UniProt P41145). Kind of assay: kappa opioid receptor blockers – cell-based, luminescence, uHTS (AID 1778). To be noted: KOR beta-arrestin recruitment, antagonist mode, hits give high values; at 10 µM unless noted. On the technique in general: Arrestin recruitment assays detect the binding of arrestin to an activated receptor.
Chain of Kappa-type opioid receptor (Homo sapiens) (P41145 whole entry, looked up): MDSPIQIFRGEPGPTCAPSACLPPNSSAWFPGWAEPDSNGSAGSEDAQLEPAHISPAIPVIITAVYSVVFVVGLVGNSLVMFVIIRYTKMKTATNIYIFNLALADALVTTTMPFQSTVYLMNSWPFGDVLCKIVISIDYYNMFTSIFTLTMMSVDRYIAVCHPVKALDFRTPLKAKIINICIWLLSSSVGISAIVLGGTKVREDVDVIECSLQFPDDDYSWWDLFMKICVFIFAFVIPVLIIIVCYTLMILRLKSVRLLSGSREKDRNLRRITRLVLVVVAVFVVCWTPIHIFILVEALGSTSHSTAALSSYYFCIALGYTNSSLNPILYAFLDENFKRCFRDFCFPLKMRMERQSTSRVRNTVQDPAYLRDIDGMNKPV
For the compound `CN(C(=O)c1ccc(S(=O)(=O)c2cccc(Cl)c2)c([N+](=O)[O-])c1)C1CCCCC1`, the inhibition is -8.7% (inactive).
As to `COc1cc2c(cc1OC)C1(CCCC1)CNC2C` (stereo unspecified), the inhibition is 7.4% (inactive).
Take `Cc1cc(C)n2nc(SCC(=O)NC3CCCCC3)nc2n1`: the inhibition is -29.2% (inactive).
With `Cc1ccc(NC(=O)c2nc(S(=O)(=O)Cc3ccccc3)ncc2Cl)cc1` the figure was 14% (inactive); with `O=C(c1ccccn1)N1CCN(c2cccc(C(F)(F)F)c2)CC1`, -1.3% (inactive).
In the case of `CC(C)(C)c1ccc(-n2nc(C(N)=O)c(O)cc2=O)cc1`, the inhibition is -2% (inactive).
With `CS(=O)(=O)Nc1cccc2cccnc12` the figure was 30.9% (inactive); with `Cn1cnnc1SCC(=O)Nc1ccc(OC(F)F)cc1`, -3.3% (inactive); with `Cc1ccn2c(CNCCCn3cccn3)c(C(=O)N3CCCCCC3)nc2c1`, 13.8% [at 20 µM] (inactive).
For `O=C(Nc1nc2ccc(F)cc2s1)c1cccs1`, the inhibition is -4.2% (inactive).
Consider `COc1ccc(NC(=O)CSc2nc3sc(C)cc3c(=O)n2C)c(OC)c1`, for which the inhibition is -25.7% (inactive).
`CCN(CC)S(=O)(=O)c1ccc(C(=O)NCC(=O)N/N=C/c2ccccc2OC)cc1`: the inhibition was -11.7% (inactive).
For `O=C(Nc1nc2c(F)cc(F)cc2s1)c1ccco1`, the inhibition was -20.5% [at 20 µM] (inactive).
In the case of `CCCOCn1cc(F)c(=O)[nH]c1=O`, the inhibition is 20.7% (inactive).
For the compound `COCc1nnc(NC(=O)c2ccc(NC(C)=O)cc2)s1`, the inhibition is 21% (inactive).
In the case of `COc1cccc(N2C(=O)CC(N3CCN(c4ccc([N+](=O)[O-])cc4)CC3)C2=O)c1` (stereo unspecified), the inhibition is -48.1% [at 20 µM] (inactive).
With `COc1ccc(CNC(=O)C2CCN(S(=O)(=O)c3cccc4nonc34)CC2)cc1` the figure was -3.2% (inactive); with `COc1ccccc1N1CCN(Cc2ccc(O)c3ncccc23)CC1`, -12.2% (inactive); with `CCCN1C(=O)/C(=C\C=C2/Sc3ccccc3N2CCO)SC1=S`, 17.8% (inactive).
To `CN1/C(=C\C=C2/SC(=S)N(CC(=O)O)C2=O)C(C)(C)c2ccccc21` belongs 77.1% [at 20 µM] (active).
With `CCSc1nc2c(cnn2-c2ccc(C)cc2)c(=O)[nH]1`, the inhibition is -21.4% (inactive).
To `CCCNC(=O)COc1cccc(C(=O)NCc2ccccc2)c1` belongs 16.7% (inactive); to `O=C(Nc1ccc(NC(=O)c2ccccc2Cl)nc1)c1ccco1`, -2% (inactive).
With `O=C(OCn1ncc(Cl)c(Cl)c1=O)c1ccc(F)cc1` the figure was 5.2% (inactive); with `CC1=NN(c2ccc(C)cc2)C(=O)/C1=C\C=C\c1ccccc1`, -74.7% (inactive); with `COc1cc(NC(=O)CN2CCCCC2)c(C)cc1[N+](=O)[O-]`, 13% (inactive).
